# Laboratory results: PubChem BioAssay AID504332 (National Center for Advancing Translational Sciences (NCATS), 2011)
# Screen size: about 350,000 compounds; about 31,000 (8.9%) were called active. Not shown: some 15% with an inconclusive outcome. The list comes from a sample in which actives are over-represented; it also holds similar structures and randomly drawn compounds. Unmarked numbers belong to inactive results. Calls come from the whole dose curve; as a rule, active = well fitted inhibition curve with a large enough effect; inconclusive = small, poorly fitted or top-dose-only effect; inactive = no such curve, though single readings can be large or run the other way.
# Target: Histone-lysine N-methyltransferase EHMT2 (Homo sapiens) (UniProt Q96KQ7)
# Sequence (Q96KQ7 913-1193 limits assumed): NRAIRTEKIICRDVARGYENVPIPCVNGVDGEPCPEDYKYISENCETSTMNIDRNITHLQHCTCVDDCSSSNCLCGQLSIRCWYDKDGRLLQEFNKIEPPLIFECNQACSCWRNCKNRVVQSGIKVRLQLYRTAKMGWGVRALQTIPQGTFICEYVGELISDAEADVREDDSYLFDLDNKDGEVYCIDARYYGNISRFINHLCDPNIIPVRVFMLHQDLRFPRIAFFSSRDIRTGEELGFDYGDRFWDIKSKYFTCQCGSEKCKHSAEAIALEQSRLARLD
# Test: qHTS Assay for Inhibitors of Histone Lysine Methyltransferase G9a; note: nearly all actives have a fitted effect of over 75% in size
# Settings: G9a H3K9 monomethylation, AlphaScreen, 2 h; series mostly up to 59 µM; activity, negative = inhibition: at the top concentration
# Summary of the method: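 Signal arises when biotinylated H3K9 peptide, once monomethylated, bridges streptavidin donor and antibody-captured acceptor beads. Enzyme at 20 nM was preincubated 15 min with test compounds; peptide 500 nM and SAM 20 uM then reacted for 2 h.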
# % is set by controls: 0 for no effect and ±100 for the full control effect; potency is the fitted concentration of half-maximal effect.
SMILES,"activity, negative = inhibition",Potency
Cc1ccc(C)c(Cn2c(C)c(CNCc3ccc(F)cc3)c(C(=O)O)c2C)c1,-2.85%,
Cc1ccc(C(=O)N2CC(=O)Nc3ccccc32)o1,24.3%,
Cc1ccc(C2=NN(C(=O)CSc3nc(N)cc(N)n3)C(c3ccco3)C2)cc1 (stereo not given),,50.1 µM (active)
O=C(CN1CCSc2ccccc21)N1CCN(c2ccccc2)CC1,-30.2%,
COC(=O)c1ccc(C)c(NC(=O)C2CC(=O)N(C3CCCC(C)C3C)C2)c1 (stereo not given),-4.66%,
CC1CCN(C(=O)Cn2c(=O)n(-c3ccc(Cl)cc3)c(=O)c3c4c(sc32)CCC4)CC1,-10.8%,
O=C(/C=C/c1ccc([N+](=O)[O-])o1)NNC(=O)c1ccc(F)cc1,4.33% [at 102 µM],
CCNC(=O)N1CCN(S(=O)(=O)c2ccc3c(c2)OCCCO3)CC1,-26.7% [at 2.33 µM],
Cc1nc2cnc(Nc3ccccc3)nc2n(C[C@H]2CCCO2)c1=O,8.09% [at 0.501 µM],
CCN(CC)S(=O)(=O)c1cccc(-c2n[nH]c(=S)n2/N=C/c2ccc(C(=O)OC)cc2)c1,,1.41 µM (active)
O=C(COC(=O)Cn1cnc2ccccc2c1=O)NCC12CC3CC(CC(C3)C1)C2,12.2%,
O=C(NC(=S)Nc1ccc(S(=O)(=O)N2CCOCC2)cc1)c1ccccc1[N+](=O)[O-],,39.8 µM (active)
Cn1cnc([N+](=O)[O-])c1Sc1ccccc1,14.3%,
O=C(Cn1cc(SCc2cccc(Cl)c2)c2ccccc21)N1CCCCC1,2.69%,
c1ccc(-n2nnnc2-c2cccnc2)cc1,-12.2% [at 102 µM],
Cc1ccc(SCC(=O)Nc2ccc3oc(-c4ccccc4F)nc3c2)cc1,6.8%,
O=[N+]([O-])c1cccc(S(=O)(=O)N2CCCCCC2)c1,-27.8%,
COc1cccc(OCc2nnc3n2N=C(c2ccccc2)C(CC(=O)O)S3)c1 (stereo not given),,44.7 µM (active)

SMILES,"activity, negative = inhibition",Potency
Cc1csc(SCC(=O)N(c2ccccc2)C(C)C)n1,-6.13% [at 102 µM],
Cc1cc(C)c2oc(C(=O)Nc3c(C(=O)Nc4ccccc4)oc4ccccc34)cc(=O)c2c1,-28.2%,
COCC(C)N=CC1=C(O)CC(C)(C)CC1=O (stereo not given),10.1%,
Cc1ccc(-c2onc(C)c2C)cc1S(=O)(=O)Nc1ccccn1,2.82%,
COc1ccccc1CNC(=O)c1ccccc1NC(=O)c1nsc2ccccc12,-2.06%,
CN(CC(=O)Nc1ccc(Cl)cc1)CC(=O)Nc1cccc2ccccc12,-44.6% [at 12.7 µM],
CC1CCCN(CCOCCOc2ccccc2-c2ccccc2)C1 (stereo not given),,10 µM (active)
CC(C)(C)OC(=O)N[C@H](C(=O)OC(C)(C)C)c1ccc(Br)cc1,2.34% [at 0.501 µM],
S=c1[nH]nc(-c2cccnc2)n1/N=C/C(Cl)=C\c1ccccc1,,0.891 µM (active)
COc1ccc(C(=O)OCC(=O)Nc2ccc3[nH]c(=O)[nH]c3c2)c(OC)c1OC,4.23% [at 0.501 µM],
CC(NC(=S)NC1CCCCC1)C(c1ccccc1)N1CCOCC1 (stereo not given),2.9% [at 102 µM],
C=CCC(NC(=O)Cc1ccccc1)C(=O)NCCC (stereo not given),5.83% [at 0.501 µM],
O=C(Nc1ccc2nc(SCCOc3ccccc3Cl)sc2c1)c1ccco1,-31.5%,
CN(C(=O)CC1C(=O)NCCN1Cc1ccc(F)cc1Cl)C1CCCCC1 (stereo not given),0.263% [at 102 µM],
O=C(CCc1ccccc1)NCCc1cccs1,31.8% [at 102 µM],
Cc1ccc2oc(=O)c3cnn(CC(=O)NCc4ccccc4Cl)c3c2c1,11.1%,
O=C(COc1ccc(Cl)cc1)Nc1ccccc1OCc1cc(=O)n2ccccc2n1,7.45%,
